Only a selection was taken, and hits are over-represented in it overall.
Pf Dd2 inh: qHTS Primary assay for Inhibitors of Plasmodium falciparum Dd2 growth in vitro; P. falciparum Dd2 growth, SYBR Green, 72 h; Potency, µM (highest dose often 28.9 µM), actives largely listed as inhibitors; 4.3% of 120,000 active; active means well fitted inhibition curve with a large enough effect; further: nearly all actives have a fitted effect of over 65% in size
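Infected erythrocytes (Dd2, 0.3% parasitemia, 2.5% hematocrit final) are added to compound in RPMI-1640/Albumax II medium, grown 72 h at 37C in low oxygen, then lysed with saponin/Triton-X containing SYBR Green and read by fluorescence.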
Each line names hits and unclear results; the compound was inactive in the other large screens.

CCCCN(CCCC)CCCNC(=O)Cn1cc2c(n1)-c1c(oc(C(=O)N3CCCC3)c1C)CC2	Pf Dd2 inh 11µM
CC1=C[C@@H](CNC(=O)C(C)C)[C@H](C(C)C)C[C@H]1Cc1nc2ncccc2[nH]1	none
Cc1cccc(C)c1NC(=O)Cn1c(=O)n(CC2CCC(C(=O)NCCc3ccccc3)CC2)c(=O)c2ccccc21 (configuration not stated)	none
O=C(NC1CCCCCCC1)C1CCCN(c2cnn(Cc3ccccc3)c(=O)c2)C1 (configuration not stated)	none
CCc1ccc(C(=O)N2CCC(c3nc(-c4ccc(S(=O)(=O)N5CCCC5)cc4)no3)CC2)cc1	none
COc1ccccc1CN1C(=O)C(=O)c2cccc(C)c21	none
Cc1cccc(Nc2ncnc3onc(-c4ccc(Cl)cc4)c23)c1C	none
CC(=O)NCCC(=O)N1Cc2ccccc2CC2(CCN(Cc3cccnc3)C2)C1 (configuration not stated)	none
CCN(Cc1ccccc1)C(=O)CCc1nc(C2CCCN2S(C)(=O)=O)no1 (configuration not stated)	none
CN1CCCn2nc(C(=O)N(C)Cc3cc(-c4cccs4)n[nH]3)cc2C1	none
CNC(=O)N1CCC(C2CCN(S(=O)(=O)c3ccc(C)c(F)c3)C2)CC1 (configuration not stated)	none
CC(C)CCN1CCCC2(CNc3ccccc3[S+](=O)([O-])N2)C1 (configuration not stated)	Pf Dd2 inh 13µM
CCN1CCCN(C(=O)c2cccnc2)CC12CCOCC2	none
CC(C)(C)OC(=O)N1CCC(c2c(C(=O)N3CCN(C(=O)c4ccco4)CC3)cnn2-c2ccccc2Cl)CC1	Pf Dd2 inh 11µM
CCCCNc1ccc(-c2nc(-c3ccco3)no2)cc1[N+](=O)[O-]	none
CCCCN1C(=O)c2[nH]nc(-c3ccccc3O)c2C1c1ccc(OCc2ccccc2)c(OC)c1 (configuration not stated)	Pf Dd2 inh 11µM
COc1ccc2nc(C[C@@H]3C[C@@H](C(C)C)[C@H](CNCc4ccccc4OC)C=C3C)[nH]c2c1	Pf Dd2 inh 1.26µM
COc1ccc(-c2nc3c(C)cccc3cc2CN2CCC(O)CC2)cc1OC	none
CN(C)Cc1ccc(-c2cc3c(ccn3Cc3ccncc3)c(N3CCOCC3)n2)cc1	Pf Dd2 inh 11.2µM
Cc1ccc(NC(=O)C2CCN(S(=O)(=O)c3ccc4[nH]c5c(c4c3)CCCCC5)CC2)cc1	Pf Dd2 inh 11µM
C[S+](=O)([O-])N1Cc2ccccc2CC2(CCCCN2Cc2ccccn2)C1 (configuration not stated)	none
COc1cccc(-c2cnc3[nH]cc(CC(N)=O)c3c2)c1	none
Cc1cccc(CNC(=O)c2oc3c(c2C)-c2nn(Cc4cccc(Cl)c4)cc2CC3)c1	none
CCOc1ccc(NC(=O)NCCCN2CCN(c3ccc(F)cc3)CC2)cc1	none
CC(=O)c1cccc(NC(=O)Nc2cc3c(cc2N2CCCC2)n(C)c(=O)n3C)c1	none
c1cncc(CN2CC[C@H](c3nnc(Cc4c[nH]c5ccccc45)o3)C2)c1	Pf Dd2 inh 11µM
CCN1c2cc(C(=O)NCc3cccc(C)c3)ccc2C(=O)N2CCCCC21 (configuration not stated)	none
CCOCCOC1CCN(C(=O)Nc2ccc(OC)cc2)CC1	none
O=C(CN1C(=O)CC(c2ccccc2)=Nc2ccccc21)Nc1ccc(Br)cc1	Pf Dd2 inh 10µM
Cn1c([C@H]2CCN(Cc3ccc(Cl)cc3)C2)nc2ccccc21	none
CCOc1ccc(NC(=O)CSc2nc(-c3cccc(Cl)c3)nc3c2Cc2c(CO)cnc(C)c2O3)cc1	none
Clc1ccc(-c2cnc([C@@H]3COCCN3C3CCOCC3)[nH]2)cc1	none
Cc1ccccc1-n1cc(CN(C)C(=O)CN2C(=O)OC(C)(C)C2=O)cn1	none
Cc1ccc(C)c(Nc2cc(C(=O)NCCCN(C)C3CCCCC3)c3ccccc3n2)c1	none
Cc1noc(C)c1[S+](=O)([O-])N1CCn2ncc(C(=O)N3CCOCC3)c2C1	none
O=S1(=O)CCC(S(=O)(=O)Nc2ccc(F)cc2)C1 (configuration not stated)	none
CN(Cc1ccccc1)Cc1cn([C@H]2CO[C@H]3[C@@H]2OC[C@@H]3NCc2ccc(N(C)C)cc2)nn1	none
O=S(=O)(NC[C@H]1COCc2nc3cccnc3n21)c1ccc(Cl)cc1	none
CC(O)CNc1ccc(-c2nc(CCCc3ccccc3)no2)cn1 (configuration not stated)	none
Cc1cccc(Nc2nnc(-c3ccc(C)c(S(=O)(=O)N4CCCCC4)c3)c3ccccc23)c1	none
CCOC(=O)C1(Cc2ccccc2Cl)CCN(S(=O)(=O)c2ccccc2)CC1	none
COc1ccc(C(=O)N2CCC(N3C(=O)C(O)C34CCCCC4)CC2)c(OC)c1 (configuration not stated)	none
Cc1ccc(-c2nnc3c4ccccc4c(-c4ccccc4)nn23)cc1	none
Cn1cnc2cc(-c3ccc(F)cc3)cc(C(=O)NCCc3ccccn3)c21	none
c1coc(-c2nc3ccccn3c2Nc2ccc3c(c2)OCCO3)c1	none
Cc1noc(-c2ccc(C(C)(C)C)cc2)c1C(=O)NCc1ccc(F)cc1F	none
CCCCN(C)CCCNC(=O)c1cc(-c2ccc(Br)s2)nc2ccccc12	Pf Dd2 inh 11µM
OC1(CN2CCN(c3cnccn3)CC2)CNCCOC1 (configuration not stated)	none
CC(C)c1ccc(NS(=O)(=O)c2ccc3[nH]c(=O)ccc3c2)cc1	none

Screens (PubChem)
